# Hit rate of the full screen: of about 5,500 compounds, about 2,000 (36%) were called active. Another 18% or so got no clear call; they are omitted. This is one part of the list. A number with no mark means an inactive call. Rule as the data show it: active = normalized growth mostly below about 0.91 (no sharp cut-off); inconclusive = no clear call, values can overlap the other calls; inactive = mostly above about 0.92.
# Test: chemical genetic growth profiling, strain panel (AID 1159580);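 also: tested at 20 µM; growth read once vehicle control cultures reached saturation at 30 °C; 1 = growth at the plate median or of vehicle wells; lower values mean less growth of the strain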
# Conditions: S. cerevisiae deletion strains, growth OD
structure (smiles),measurement,setting,value
CNCCC(Oc1ccccc1C)c1ccccc1 (configuration not stated),normalized growth,"locus YAL040C, strain CLN3, hits give low values",0.978
same,normalized growth,"locus YCL061C, strain MRC1 (second series), hits give low values",0.995
same,normalized growth,"locus YDR150W, strain NUM1, hits give low values",0.994
same,normalized growth,"locus YDR363W, strain ESC2, hits give low values",0.968
same,normalized growth,"locus YER002W, strain NOP16, hits give low values",0.995
same,normalized growth,"locus YMR263W, strain SAP30, hits give low values",0.982
same,normalized growth,"locus YMR307W, strain GAS1, hits give low values",0.971
same,normalized growth,"locus YNL128W, strain TEP1, hits give low values",1.05
same,normalized growth,"locus YNL153C, strain GIM3, hits give low values",0.984
same,normalized growth,"locus YNL175C, strain NOP13, hits give low values",1.04
same,normalized growth,"locus YNL197C, strain WHI3, hits give low values",1.02
same,normalized growth,"locus YNL224C, strain SQS1, hits give low values",1.08
same,normalized growth,"locus YNL322C, strain KRE1, hits give low values",0.96
same,normalized growth,"locus YOR083W, strain WHI5 (second series), hits give low values",1
same,normalized growth,"locus YPL055C, strain LGE1, hits give low values",0.984
same,normalized growth,"locus YPL241C, strain CIN2, hits give low values",1
C/C(=N/NC(N)=S)c1csc(-c2ccccc2)n1,normalized growth,"locus YAR019C, strain CDC15, hits give low values",0.917
same,normalized growth,"locus YBL105C, strain PKC1, hits give low values",0.947
same,normalized growth,"locus YBR135W, strain CKS1, hits give low values",0.948
same,normalized growth,"locus YBR136W, strain MEC1, hits give low values",0.941
same,normalized growth,"locus YBR160W, strain CDC28, hits give low values",0.942
same,normalized growth,"locus YDL017W, strain CDC7, hits give low values",0.962
same,normalized growth,"locus YDL028C, strain MPS1, hits give low values",0.948
same,normalized growth,"locus YDL101C, strain DUN1, hits give low values",0.931
same,normalized growth,"locus YDL108W, strain KIN28, hits give low values",0.942
same,normalized growth,"locus YDL132W, strain cdc53, hits give low values",0.942
same,normalized growth,"locus YDL214C, strain PRR2, hits give low values",0.834
same,normalized growth,"locus YDR052C, strain DBF4, hits give low values",0.944
same,normalized growth,"locus YDR054C, strain cdc34, hits give low values",0.898
same,normalized growth,"locus YDR226W, strain ADK1, hits give low values",0.961
same,normalized growth,"locus YDR477W, strain SNF1, hits give low values",0.816
same,normalized growth,"locus YER123W, strain YCK3, hits give low values",0.698
same,normalized growth,"locus YER133W, strain GLC7, hits give low values",0.791
same,normalized growth,"locus YFL009W, strain cdc4, hits give low values",0.913
same,normalized growth,"locus YFL029C, strain CAK1, hits give low values",0.935
same,normalized growth,"locus YFR003C, strain YPI1, hits give low values",0.948
same,normalized growth,"locus YFR019W, strain FAB1, hits give low values",0.895
same,normalized growth,"locus YFR028C, strain CDC14, hits give low values",0.936
same,normalized growth,"locus YGR040W, strain KSS1, hits give low values",0.823
same,normalized growth,"locus YGR052W, strain FMP48, hits give low values",0.96
same,normalized growth,"locus YGR092W, strain DBF2, hits give low values",0.545
same,normalized growth,"locus YHR030C, strain SLT2, hits give low values",1.46 [resistant] (active)
same,normalized growth,"locus YHR079C, strain IRE1, hits give low values",0.663
same,normalized growth,"locus YHR082C, strain KSP1, hits give low values",1.19
same,normalized growth,"locus YHR205W, strain SCH9, hits give low values",0.978
same,normalized growth,"locus YIL147C, strain SLN1, hits give low values",0.937
same,normalized growth,"locus YJL095W, strain BCK1, hits give low values",0.993
same,normalized growth,"locus YJL128C, strain PBS2, hits give low values",1.02
same,normalized growth,"locus YJL157C, strain FAR1, hits give low values",0.802
same,normalized growth,"locus YJR016C, strain ILV3, hits give low values",0.935
same,normalized growth,"locus YJR066W, strain TOR1 (second series), hits give low values",0.625
same,normalized growth,"locus YJR066W, strain TOR1, hits give low values",1.01
same,normalized growth,"locus YKL048C, strain ELM1, hits give low values",0.948
same,normalized growth,"locus YKL067W, strain YNK1, hits give low values",0.864
same,normalized growth,"locus YKL101W, strain HSL1, hits give low values",0.886
same,normalized growth,"locus YKL193C, strain SDS22, hits give low values",0.932
same,normalized growth,"locus YKL203C, strain TOR2, hits give low values",0.852
same,normalized growth,"locus YLR113W, strain HOG1, hits give low values",0.964
same,normalized growth,"locus YLR133W, strain CKI1, hits give low values",0.863
same,normalized growth,"locus YLR403W, strain SFP1, hits give low values",0.717
same,normalized growth,"locus YML070W, strain DAK1, hits give low values",0.884
same,normalized growth,"locus YMR001C, strain CDC5, hits give low values",0.935
same,normalized growth,"locus YMR205C, strain PFK2 (second series), hits give low values",0.883
same,normalized growth,"locus YMR277W, strain FCP1, hits give low values",0.914
same,normalized growth,"locus YNL006W, strain LST8, hits give low values",0.949
same,normalized growth,"locus YNL020C, strain ARK1, hits give low values",0.846
same,normalized growth,"locus YNL161W, strain CBK1, hits give low values",0.925
same,normalized growth,"locus YNL183C, strain NPR1, hits give low values",0.883
same,normalized growth,"locus YNL207W, strain RIO2, hits give low values",0.931
same,normalized growth,"locus YNL222W, strain SSU72, hits give low values",0.925
same,normalized growth,"locus YNL307C, strain MCK1 (second series), hits give low values",0.754
same,normalized growth,"locus YOL078W, strain AVO1, hits give low values",0.92
same,normalized growth,"locus YOL136C, strain PFK27, hits give low values",0.837
same,normalized growth,"locus YOR061W, strain CKA2, hits give low values",0.829
same,normalized growth,"locus YOR119C, strain RIO1, hits give low values",0.823
same,normalized growth,"locus YOR231W, strain MKK1, hits give low values",0.739
same,normalized growth,"locus YOR329C, strain SCD5, hits give low values",0.943
same,normalized growth,"locus YPL031C, strain PHO85, hits give low values",0.776
same,normalized growth,"locus YPL153C, strain RAD53, hits give low values",0.789
same,normalized growth,"locus YPL204W, strain HRR25, hits give low values",0.774
same,normalized growth,"locus YPL209C, strain IPL1, hits give low values",0.945
same,normalized growth,"locus YPL256C, strain CLN2, hits give low values",1.05
same,normalized growth,"locus YPR025C, strain CCL1, hits give low values",0.95
same,normalized growth,"locus YPR106W, strain ISR1, hits give low values",0.945
same,normalized growth,"locus YPR111W, strain DBF20, hits give low values",0.968
same,normalized growth,"strain NNK1, hits give low values",0.969
same,normalized growth,"strain TSCII, hits give low values",0.914

# — PubChem BioAssay AID1159580 (chemical genetic matrix, 2015)
